Measurements taken from PubChem BioAssay (NCATS).
Results filed as inconclusive are left out. The source made the active and inactive calls. Unless noted, calls come from the whole dose curve; as a rule, active = well fitted curve in the direction sought with a large enough effect; inconclusive = small, poorly fitted or top-dose-only effect, or another doubt; inactive = no such curve, though single readings can be large; an effect the other way counts as inactive or inconclusive.

Key:
[1] = molecular target: Mitogen-activated protein kinase 10 (Mus musculus) (UniProt Q61831); assay: JNK3 AlphaScreen Assay (AID 530; active = well fitted curve in either direction with a large enough effect, not every such curve was filed as active;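 note: kinase came from lysate of stimulated human HepG2 cells; signal reports phosphorylation of biotinylated GST-cJun 1-79 at Ser73 with 10 µM ATP; series mostly up to about 57 µM; % is set by controls: 0 for no effect and ±100 for the full control effect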)
Method in brief: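 JNK3 came from HepG2 lysates pre-activated with IL-1beta and TNF-alpha and phosphorylated biotinylated GST-cJun (1-79) at 10 uM ATP, pH 7.6, room temperature. Compounds were titrated. AlphaScreen signal used anti-phospho-cJun (Ser73) antibody.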

[2] = molecular target: Cytochrome P450 3A4 (Homo sapiens) (UniProt P08684); assay: qHTS Assay for Activators of Cytochrome P450 3A4 (AID 885); note: nearly all actives have a fitted effect of over 65% in size
Cytochrome P450 3A4 (Homo sapiens), sequence (P08684 whole entry, looked up): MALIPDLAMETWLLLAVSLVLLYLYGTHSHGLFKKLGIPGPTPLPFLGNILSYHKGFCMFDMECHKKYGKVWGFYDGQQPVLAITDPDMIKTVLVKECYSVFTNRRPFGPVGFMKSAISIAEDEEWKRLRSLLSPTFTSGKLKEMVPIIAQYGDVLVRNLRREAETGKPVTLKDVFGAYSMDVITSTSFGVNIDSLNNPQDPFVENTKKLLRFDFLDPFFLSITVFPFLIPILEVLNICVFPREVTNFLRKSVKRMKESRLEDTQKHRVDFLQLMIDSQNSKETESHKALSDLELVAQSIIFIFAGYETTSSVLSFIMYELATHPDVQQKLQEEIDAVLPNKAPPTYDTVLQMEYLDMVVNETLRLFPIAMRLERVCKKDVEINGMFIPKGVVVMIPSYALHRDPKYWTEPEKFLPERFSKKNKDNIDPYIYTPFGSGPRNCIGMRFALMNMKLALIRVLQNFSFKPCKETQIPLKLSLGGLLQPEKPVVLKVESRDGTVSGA
Method in brief: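 Signal was normalized against complete inhibition by 57 uM ketoconazole. The reaction used 20nM CYP3A4 with 25uM Luciferin-PPXE, 10-min compound preincubation and a 60-min NADPH-supported step at RT.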

[3] = molecular target: Estrogen receptor (Homo sapiens) (UniProt P03372); assay: qHTS assay for small molecule antagonists of estrogen receptor alpha signaling (AID 588513; active = well fitted curve in the direction sought with a large enough effect in the signal ratio, with a control signal flat, not every such curve was filed as active; the % refers to the signal ratio; note: % is set by controls: 0 for no effect and ±100 for the full control effect)
Estrogen receptor (Homo sapiens), sequence (P03372 whole entry, looked up): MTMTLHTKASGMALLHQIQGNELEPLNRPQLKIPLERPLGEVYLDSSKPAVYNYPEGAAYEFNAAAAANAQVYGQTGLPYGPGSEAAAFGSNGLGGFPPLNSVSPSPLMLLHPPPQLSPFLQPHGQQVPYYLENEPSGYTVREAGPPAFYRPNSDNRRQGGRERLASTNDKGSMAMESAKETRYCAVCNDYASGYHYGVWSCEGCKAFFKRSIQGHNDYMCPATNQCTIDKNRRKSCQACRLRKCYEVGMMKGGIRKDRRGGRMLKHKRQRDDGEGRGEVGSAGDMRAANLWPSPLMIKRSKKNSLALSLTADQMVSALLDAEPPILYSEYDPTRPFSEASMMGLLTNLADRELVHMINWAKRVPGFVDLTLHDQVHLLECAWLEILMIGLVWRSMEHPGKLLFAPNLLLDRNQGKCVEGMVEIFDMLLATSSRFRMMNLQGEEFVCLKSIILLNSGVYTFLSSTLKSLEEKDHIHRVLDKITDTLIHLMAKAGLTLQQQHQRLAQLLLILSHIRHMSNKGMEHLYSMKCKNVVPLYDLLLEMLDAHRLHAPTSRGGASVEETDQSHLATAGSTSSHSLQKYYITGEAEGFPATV
Method in brief: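 ER-alpha-UAS-bla GripTite HEK 293 cells in medium with 2% charcoal/dextran-treated FBS were preincubated 4 h at 37 C, dosed with compound (1:2 titration), stimulated with 0.5nM 17-beta-estradiol for 18 h, then read by CCF4 beta-lactamase fluorescence.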

[4] = molecular target: Estrogen receptor (Homo sapiens) (UniProt P03372); assay: qHTS assay for small molecule agonists of estrogen receptor alpha signaling (AID 588514; calls by dose curve;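 note: 0% = vehicle only and 100% = reference agonist; nearly all actives have a fitted effect of over 70% in size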)
Method in brief: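 ER-alpha-UAS-bla GripTite HEK 293 cells in medium with 2% charcoal/dextran-treated FBS were treated with compound titrations at 37 C for 18 hrs; beta-lactamase reporter read by CCF4 fluorescence after 2 hrs at RT.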

[5] = qHTS assay for small molecule antagonists of peroxisome proliferator-activated receptor delta signaling (AID 588535; active = well fitted inhibition curve with a large enough effect in the signal ratio, with a control signal flat, not every such curve was filed as active; the % refers to the signal ratio;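 for max response: cells co-treated with a PPAR-delta agonist as stimulator during compound exposure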); settings: HEK293T PPARd-UAS-bla, beta-lactamase FRET ratio, 18 h; 460 nm channel
Method in brief: (§1)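 GeneBLAzer PPAR-delta-UAS-bla HEK293T cells in medium with 2% charcoal/dextran FBS were preincubated 5 hrs at 37 C, then given compounds, incubated 18 hrs at 37 C, and read by CCF4 beta-lactamase fluorescence; IC50 from Hill fits.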

[6] = molecular target: Peroxisome proliferator-activated receptor delta (Homo sapiens) (UniProt Q03181); assay: as above
Peroxisome proliferator-activated receptor delta (Homo sapiens), sequence (Q03181 whole entry, looked up): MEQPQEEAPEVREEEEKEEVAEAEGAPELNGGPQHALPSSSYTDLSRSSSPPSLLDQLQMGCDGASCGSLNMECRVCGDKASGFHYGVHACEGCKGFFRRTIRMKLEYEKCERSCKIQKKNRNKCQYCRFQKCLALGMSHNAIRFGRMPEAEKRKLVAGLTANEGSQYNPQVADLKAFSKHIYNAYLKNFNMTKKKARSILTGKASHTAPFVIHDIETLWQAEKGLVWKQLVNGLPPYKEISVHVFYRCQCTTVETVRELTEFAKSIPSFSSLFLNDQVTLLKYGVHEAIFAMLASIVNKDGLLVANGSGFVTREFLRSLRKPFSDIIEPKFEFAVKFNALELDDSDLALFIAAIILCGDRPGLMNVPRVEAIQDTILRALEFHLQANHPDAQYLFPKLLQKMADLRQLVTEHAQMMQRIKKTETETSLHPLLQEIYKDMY
Method in brief: as §1

[7] = molecular target: Vitamin D3 receptor (Homo sapiens) (UniProt P11473); assay: qHTS assay for small molecule agonists of vitamin D receptor signaling (AID 588543; calls by dose curve;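 note: 0% = DMSO basal and 100% = reference agonist control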)
Vitamin D3 receptor (Homo sapiens), sequence (P11473 whole entry, looked up): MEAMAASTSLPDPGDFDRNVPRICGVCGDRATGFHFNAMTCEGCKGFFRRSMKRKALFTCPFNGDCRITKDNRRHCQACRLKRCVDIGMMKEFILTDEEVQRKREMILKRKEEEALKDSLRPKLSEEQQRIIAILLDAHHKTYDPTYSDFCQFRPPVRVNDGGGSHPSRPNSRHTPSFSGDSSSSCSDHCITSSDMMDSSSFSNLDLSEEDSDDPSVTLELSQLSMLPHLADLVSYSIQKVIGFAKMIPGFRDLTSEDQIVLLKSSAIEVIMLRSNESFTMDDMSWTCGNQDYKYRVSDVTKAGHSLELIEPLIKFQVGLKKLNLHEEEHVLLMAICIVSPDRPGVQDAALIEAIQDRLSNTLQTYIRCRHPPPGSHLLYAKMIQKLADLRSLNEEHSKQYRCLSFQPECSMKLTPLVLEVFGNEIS
Method in brief: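 GeneBLAzer VDR-UAS-bla HEK293T cells in 2% charcoal-stripped FBS medium were dosed with compound titrations for 16 h at 37 °C; CCF4 β-lactamase readout (405 nm ex, 460/530 nm em). EC50 and efficacy from Hill fits, normalized to 50 nM calcitriol (100%) and DMSO (0%).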

[8] = qHTS assay for small molecule agonists of retinoid X receptor alpha signaling (AID 588544; calls by dose curve;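 for activation: 0% = DMSO basal wells and 100% = reference agonist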); settings: HEK293T RXRa-UAS-bla, beta-lactamase reporter, 18 h; 530 nm emission
[9] = molecular target: Retinoic acid receptor RXR-alpha (Homo sapiens) (UniProt P19793); assay: as above
Retinoic acid receptor RXR-alpha (Homo sapiens), sequence (P19793 whole entry, looked up): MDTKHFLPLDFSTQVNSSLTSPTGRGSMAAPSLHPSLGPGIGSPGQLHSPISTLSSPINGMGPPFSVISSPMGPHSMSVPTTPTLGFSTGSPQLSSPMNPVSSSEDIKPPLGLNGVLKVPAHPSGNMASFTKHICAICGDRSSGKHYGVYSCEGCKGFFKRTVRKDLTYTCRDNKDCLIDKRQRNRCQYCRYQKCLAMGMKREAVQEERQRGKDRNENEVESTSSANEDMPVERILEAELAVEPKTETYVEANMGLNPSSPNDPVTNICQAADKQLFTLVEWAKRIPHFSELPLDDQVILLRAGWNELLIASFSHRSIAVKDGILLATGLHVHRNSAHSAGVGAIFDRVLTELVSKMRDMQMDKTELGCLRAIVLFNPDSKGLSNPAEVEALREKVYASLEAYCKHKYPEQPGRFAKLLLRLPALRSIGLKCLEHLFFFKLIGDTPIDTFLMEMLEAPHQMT

[10] = qHTS assay for small molecule antagonists of retinoid X receptor alpha signaling (AID 588546; active = well fitted inhibition curve with a large enough effect in the signal ratio, with a control signal flat, not every such curve was filed as active; the % refers to the signal ratio;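 note: cells stimulated with 9-cis-retinoic acid as agonist; % is set by controls: 0 for no effect and ±100 for the full control effect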); settings: HEK293T RXRa-UAS-bla, beta-lactamase ratio, antagonist mode; measured here: W530 green channel, cytotoxicity proxy
Method in brief: (§2)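 Beta-lactamase reporter inhibition, read as CCF4 fluorescence ratio (ex 405, em 460/530 nm) after 2 h at RT. HEK293T UAS-bla cells, 2500/well, were stimulated with 9-cis-RA at 500 or 100 nM final alongside test compound for 18 h at 37 C.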

[11] = molecular target: Retinoic acid receptor RXR-alpha (Homo sapiens) (UniProt P19793); assay: as above; settings: HEK293T RXRa-UAS-bla, beta-lactamase ratio, antagonist mode
Method in brief: as §2

[12] = qHTS assay for small molecule activators of the p53 signaling pathway (AID 651743; active = well fitted activation curve with a large enough effect in the signal ratio, not every such curve was filed as active; the % refers to the signal ratio; note: series mostly up to about 92 µM; % of control where 0% means no effect); settings: HCT-116 p53RE-bla, beta-lactamase FRET ratio, 16 h; activation: stronger effect = higher value
Method in brief: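 p53RE-bla HCT-116 cells with a stably integrated beta-lactamase reporter under p53 response elements were plated, rested 5 hours at 37 C/5% CO2, then exposed to compounds in DMSO for 16 hours at 37 C. LiveBLAzer B/G FRET substrate was read after 2 hours at room temperature.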

[13] = qHTS assay for small molecule activators of the nuclear factor-kappa B (NF-kB) signaling pathway (AID 651749; active = well fitted activation curve with a large enough effect in the signal ratio; the % refers to the signal ratio; note: series mostly up to about 77 µM; % of control where 0% means no effect); settings: NF-kB-bla ME-180 cells, beta-lactamase FRET ratio, 16 h; activation: stronger effect = higher value
Method in brief: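 ME-180 cells stably carrying a beta-lactamase reporter under an NF-kB response element were exposed to compound or DMSO vehicle for 16 hr at 37C, 5% CO2. Pathway activation was read by FRET, since reporter expression disrupts FRET.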

[14] = qHTS assay for environmental chemicals that activate the Aryl hydrocarbon Receptor (AhR) signaling pathway (AID 651777); settings: 1A2-DRE human hepatoma cells, luciferase, 24 h; activation: stronger effect = higher value; note: % of control where 0% means no effect; nearly all actives have a fitted effect of over 15% in size
Method in brief: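 Luminescence (One-Glo, 30 min, room temperature) reports AhR-driven luciferase in stably transfected human hepatoma cells bearing DRE and CYP1A2 promoter. Cells (1,200/well) were treated with compound for 24 hr at 37 C in qHTS format.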

[15] = molecular target: Peroxisome proliferator-activated receptor alpha (Homo sapiens) (UniProt Q07869); assay: qHTS assay for small molecule agonists of the peroxisome proliferator-activated receptor alpha (PPARalpha) signaling pathway (AID 651778); settings: PathHunter PPARalpha complementation, chemiluminescence, 6 h; max response: stronger effect = higher value; note: % of control where 0% means no effect
Peroxisome proliferator-activated receptor alpha (Homo sapiens), sequence (Q07869 whole entry, looked up): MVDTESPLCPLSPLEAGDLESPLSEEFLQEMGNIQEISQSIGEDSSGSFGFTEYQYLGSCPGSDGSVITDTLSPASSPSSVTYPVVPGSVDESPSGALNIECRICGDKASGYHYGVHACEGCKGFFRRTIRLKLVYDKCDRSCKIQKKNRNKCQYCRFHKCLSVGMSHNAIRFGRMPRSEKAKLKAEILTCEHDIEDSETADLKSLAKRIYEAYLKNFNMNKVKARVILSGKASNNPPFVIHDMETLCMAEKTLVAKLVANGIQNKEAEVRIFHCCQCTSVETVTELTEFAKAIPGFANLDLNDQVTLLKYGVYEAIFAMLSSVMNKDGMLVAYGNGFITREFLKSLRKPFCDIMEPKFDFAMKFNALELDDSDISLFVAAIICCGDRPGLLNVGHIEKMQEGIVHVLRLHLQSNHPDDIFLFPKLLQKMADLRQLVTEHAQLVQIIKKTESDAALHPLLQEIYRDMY
Method in brief: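 Cells plated at 2,000/well and held overnight at 37 C, 5% CO2, then compound added by pin tool for 6 hr; after PathHunter detection reagent and 60 min at room temperature, chemiluminescence from enzyme complementation was read.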

[16] = qHTS assay for small molecule agonists of the antioxidant response element (ARE) signaling pathway measured by Nrf2-dependant transcriptional activity - cell viability counter screen (AID 720653; active = well fitted curve in the direction sought with a large enough effect in the repeat runs; an effect the other way counts as inactive or inconclusive; note: % is set by controls: 0 for no effect and ±100 for the full control effect); settings: ARE-bla HepG2 viability, CellTiter-Glo ATP luminescence, 16 h; max response: stronger effect = lower value
Method in brief: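 ARE-bla HepG2 cells (2,000/well) rested 5 hrs at 37C/5% CO2, then exposed to compounds in DMSO for 16 hrs. Viability was read in the same wells as intracellular ATP by luminescence, 30 min at room temperature after reagent addition.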

[17] = qHTS assay for cell viability of HEK293 cells (AID 743288); settings: ATP luminescence (CellTiter-Glo), 18 h; max response: stronger effect = lower value; note: % is set by controls: 0 for no effect and ±100 for the full control effect; nearly all actives have a fitted effect of over 50% in size
Method in brief: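 Parental HEK293 cells were seeded at 2,000 cells/well, rested at least 5 h at 37 C, then exposed to compounds in DMSO for 18 h at 37 C. Viability was read as ATP-dependent luciferase luminescence after 30 min at room temperature.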

[18] = qHTS assay for cell viability of the p53RE-bla HCT-116 cell line (AID 743292); note: % is set by controls: 0 for no effect and ±100 for the full control effect; nearly all actives have a fitted effect of over 55% in size
Method in brief: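 ATP-based luminescent viability (CellTiter-Glo, 30 min RT) after 16 h compound treatment at 37 C of p53RE-bla HCT-116 cells, seeded at 4,000 cells/well and rested 5 h before dosing.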

[19] = molecular target: Nuclear receptor subfamily 1 group I member 2 (Rattus norvegicus) (UniProt Q9R1A7); assay: qHTS assay for small molecule activators of the rat pregnane X receptor (rPXR) signaling pathway (AID 651751; call rule not given here; note: 0% is about no effect); settings: rPXR reporter cells, luciferase (One-Glo), 24 h
Nuclear receptor subfamily 1 group I member 2 (Rattus norvegicus), sequence (Q9R1A7 whole entry, looked up): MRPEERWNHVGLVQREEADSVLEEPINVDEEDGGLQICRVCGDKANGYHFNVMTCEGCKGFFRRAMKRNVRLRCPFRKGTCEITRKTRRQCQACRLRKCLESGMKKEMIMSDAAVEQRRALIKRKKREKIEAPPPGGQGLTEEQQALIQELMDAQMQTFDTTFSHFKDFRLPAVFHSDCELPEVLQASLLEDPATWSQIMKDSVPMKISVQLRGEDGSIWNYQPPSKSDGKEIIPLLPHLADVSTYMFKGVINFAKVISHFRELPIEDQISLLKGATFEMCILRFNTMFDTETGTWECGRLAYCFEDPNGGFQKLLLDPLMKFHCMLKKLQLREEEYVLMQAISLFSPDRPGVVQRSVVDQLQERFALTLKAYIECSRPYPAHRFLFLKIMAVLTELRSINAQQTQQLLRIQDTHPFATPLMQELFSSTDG

[20] = qHTS assay for small molecule activators of the human pregnane X receptor (PXR) signaling pathway (AID 720659; call rule not given here; note: 0% is about no effect)

CC1=C(C(=O)OCc2ccccc2)C(c2ccc(C3CCCCC3)cc2)NC(=O)N1CCCCCC(=O)O (centres undefined)
inactive: outcome [1] | Potency [2]

COCCNC(=O)C1(CC(C)C)C=CCN1C(=O)OC (centres undefined)
inactive: outcome [1] | Potency [2]

CC1(C(=O)NCCN2CCOCC2)C=CCN1C(=O)c1ccccc1 (centres undefined)
inactive: outcome [1] | Potency [2]

COC(=O)c1ccc(C(/C=C/[C@@H](C)C(=O)N(C)C)NC(=O)OCc2ccccc2)cc1 (some centres undefined)
inactive: outcome [1] | Potency [2]

CC(=O)N1CC=CC1(CC(C)C)C(=O)NCc1ccc(C)o1 (centres undefined)
inactive: outcome [1] | Potency [2]

CNC(=O)[C@@H]1C[C@H]1[C@@H](NC(=O)CNC(=O)OCc1ccccc1)c1ccccc1
inactive: outcome [1] | Potency [2]

COC(=O)[C@@]1(C)C[C@@H]1[C@@H](NC(=O)[C@@]1(C)C[C@@H]1[C@@H](NC(=O)[C@@]1(C)C[C@@H]1[C@@H](NC(=O)[C@@]1(C)C[C@@H]1[C@@H](NC(=O)OCc1ccccc1)c1ccccc1)c1ccccc1)c1ccccc1)c1ccccc1
inactive: outcome [1] | Potency [2]

COC(=O)CCCCCN1C(=O)NC(c2ccccc2)C(C(=O)OCc2ccccc2)=C1C (centres undefined)
inactive: outcome [1] | Potency [2]

CCCCNC(=O)C(c1ccc(OCC(=O)OC)c(C(=O)OC)c1)N(CCC1=CCCCC1)C(=O)CCCCCN1C(=O)NC(c2ccc(-c3ccccc3)cc2)C(C(=O)OCc2ccccc2)=C1C (centres undefined)
inactive: outcome [1] | Potency [2]

CNC(=O)[C@@]1(C)C=C[C@@H](Cc2ccccc2)N1C(=O)OC
inactive: outcome [1] | Potency [2]

COC(=O)CCCCCN1C(=O)NC(CC2CC2)C(C(=O)OCc2ccccc2)=C1C (centres undefined)
inactive: outcome [1] | Potency [2]

CC(=O)N1CC=CC1(CC(C)C)C(=O)NCc1ccccn1 (centres undefined)
inactive: outcome [1] | Potency [2]

COCCNC(=O)C1(CC(C)C)C=CCN1C(=O)c1ccccc1 (centres undefined)
inactive: outcome [1] | Potency [2]

CC(=O)N1CC=CC1(C)C(=O)NCC1CC1 (centres undefined)
inactive: outcome [1] | Potency [2]

COCCNC(=O)[C@H](C)/C=C/C(NC(=O)OCc1ccccc1)c1ccc(C(=O)OC)cc1 (some centres undefined)
inactive: outcome [1] | Potency [2]

CCCCCCCCCCCCCCN
-7.23%: max response [5]
inactive: Potency [3] | Potency [4] | Potency [6] | outcome [7] | Potency [9] | max response [11] -5.01% | activation [12] 2.13% | activation [13] -1.74% | activation [14] -0.123% | max response [15] -1.81% | max response [16] 4.41% | max response [17] -3.28% | Potency [18] | max response [19] 1.71% | outcome [20]
-19.1%: max response [8]
-5.44%: max response [10]

CCCCCCCCCCCCCCCCCC(N)=O
51.4%: max response [5]
inactive: Potency [3] | Potency [4] | Potency [6] | outcome [7] | activation [12] 0.913% | activation [13] -1.76% | activation [14] -1.31% | max response [15] -0.969% | max response [16] 5.14% | max response [17] -6.14% | Potency [18] | max response [19] 4.74% | outcome [20]

CCCCOC(=O)c1ccccc1
0.0882%: max response [5]
-7.9%: max response [8]
inactive: Potency [3] | Potency [4] | Potency [6] | outcome [7] | Potency [9] | max response [11] 3.76% | activation [12] -4.18% | activation [13] 0.836% | max response [15] -1.04% | max response [16] 21.3% | max response [17] -6.32% | Potency [18] | max response [19] -2.16% | outcome [20]
-1.79%: max response [10]
